From PubChem BioAssay (NCATS) come the findings set out here.

“And” between values parts separate entries of the source, which are not always exact repeats. Identical values can stand only once. For some of these results: Entries with a potency or affinity are not part of this list. The source made the active and inactive calls. The rule behind the calls is not given here.

For test [1] the following is noted: Ebola virus entry assay, green fluorescence channel.
For test [2] the following is noted: Ebola virus entry assay, blue channel fluorescence.
For test [3] the following is noted: Ebola virus entry assay, ratio channel.
For test [4] the following is noted: Ebola virus entry assay, green channel fluorescence.
The conditions of test [5]: Ebola virus entry assay, reporter ratio channel; AC50: Channel type: primary unless noted; outcome: Channel type: primary unless noted.
The conditions of test [6]: Ebola virus entry assay, blue channel (ratio component).
The nature of test [7]: qHTS profiling for inhibitors of Plasmodium falciparum (DD2) proliferation (AID 743323). The settings on record: lower = more inhibition; at 28.7 µM (top of the series). In outline: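 P. falciparum Dd2-infected erythrocytes (0.3% parasitemia, 2.5% hematocrit) exposed 72 h at 37 C, 5% CO2. Lysis with SYBR Green, overnight at room temperature, fluorescence 485/535 nm; normalized to 0.29 uM artemisinin and DMSO.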
A general note: qHTS replaces the single test concentration by a dilution series.

Test [8] is described as follows: qHTS profiling of the MIPE4 collection as inhibitors of Plasmodium falciparum (3D7) proliferation (AID 743344).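 Note: scaled between DMSO vehicle wells and 0.29 µM artemisinin as full inhibition.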 The settings on record: P. falciparum 3D7 in erythrocytes, SYBR Green DNA fluorescence, 72 h; at 28.5 µM (top of the series) unless noted. In outline: (§1)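 Parasite DNA was quantified by SYBR Green I fluorescence (ex 485, em 535 nm) after overnight lysis in saponin/Triton buffer at room temperature. Cultures at 0.3% parasitemia and 2.5% hematocrit were first exposed to compound for 72 h at 37 C; signals were normalised to artemisinin (0.29 uM) and vehicle wells.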

Test [9] can be described thus: qHTS profiling of the MIPE4 collection as inhibitors of Plasmodium falciparum (DD2) proliferation (AID 743345). The settings on record: P. falciparum Dd2 in erythrocytes, SYBR Green DNA, 72 h; at 28.5 µM (top of the series) unless noted. In short, it runs like this:
as §1

The nature of test [10]: qHTS profiling of the MIPE4 collection as inhibitors of Plasmodium falciparum (DD2) proliferation (Rep 2) (AID 743346). Particulars: P. falciparum Dd2 in erythrocytes, SYBR Green DNA, 72 h; at 28.5 µM (top of the series) unless noted. In outline: as §1
A short description of test [11]: qHTS profiling of the MIPE4 collection as inhibitors of Plasmodium falciparum (HB3) proliferation (AID 743347).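 Note: plate controls were DMSO vehicle wells for no effect and artemisinin wells for full effect.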 The settings on record: P. falciparum HB3 in erythrocytes, SYBR Green DNA, 72 h; at 28.5 µM (top of the series) unless noted. In outline: as §1
A short description of test [12]: Immunotoxin (HA22) sensitization/mitigation study. Vehicle arm (PBS) (AID 1159510). Note: potency is the fitted concentration of half-maximal effect. Particulars: cancer cells viability with PBS vehicle (HA22 study); series mostly up to 46.1 µM.
Test [13] is described as follows: Immunotoxin (SS1P) sensitization/mitigation study. Vehicle arm (DMEM) (AID 1159513). The settings on record: cell viability with vehicle (DMEM); series mostly up to 46.1 µM.

A word on the AC50: it is the concentration at which the activity in the assay is half-maximal.
Throughout, for efficacy: 0% is about no effect.

For the compound `CCN(CC)CCOC(=O)C(O)(c1ccccc1)c1ccccc1`, in test [1], the efficacy was -15.5% (inactive). Further, the call in test [2], in test [3], in test [4], in [5] and in [6] was inactive.
Take `C=CCN1CC[C@]23c4c5ccc(O)c4O[C@H]2C(=O)CC[C@@]3(O)[C@H]1C5`: the efficacy in [1] is 15.7% (inactive). The outcome in [2], in test [3], in [4], in test [5] and in test [6] was inactive.
For `OCCOc1ccccc1`, the efficacy in test [1] is -12.5% (inactive). The compound was classed as inactive in [2], in test [3], in [4], in test [5] and in [6].
As to `CC(C)=CC1C(C(=O)OCc2cccc(Oc3ccccc3)c2)C1(C)C` (stereo not given), in test [1], the efficacy is -13.4% (inactive). Besides, the call in [2], in [3], in test [4], in test [5] and in test [6] was inactive.
Turning to `CC(C)=CCOc1c2occc2cc2ccc(=O)oc12`, in [1], the efficacy was 19.5% (inactive). The half-maximal activity concentration (AC50) in [2] and in [5] was 25.1 µM (active) throughout. The result in [3] and in test [4] was inactive.
`O=C(NC(O)C(Cl)(Cl)Cl)NC(O)C(Cl)(Cl)Cl` (stereo not given): in test [1], the efficacy is 18% (inactive). Also, the compound was called inactive in test [2], in [3], in [4], in test [5] and in [6].
For `Clc1cccc(N2CCNCC2)c1`, in test [1], the efficacy is 26.6% (inactive). The result in test [2], in [3], in test [4], in test [5] and in test [6] was inactive.
As to `CC(=O)Nc1cc([As](=O)(O)O)ccc1O`, in [1], the efficacy is 15.5% (inactive). For the same compound, the compound was classed as inactive in test [2], in test [3], in [4], in test [5] and in test [6].
`CC(=O)[C@H]1CC[C@H]2[C@@H]3CC[C@H]4C[C@H](O)CC[C@]4(C)[C@H]3C(=O)C[C@]12C`: in [1], the efficacy was -24.6% (inactive). Moreover, the call in [2], in test [3], in test [4], in [5] and in test [6] was inactive.
On to `NC(=O)N/N=C/c1ccc([N+](=O)[O-])o1`, for which, in [1], the efficacy is 31.4% (inactive). Besides, the result in test [2], in [3], in [4], in test [5] and in test [6] was inactive.
Turning to `CC[N+]1(C)CCCC(OC(=O)C(O)(c2ccccc2)c2ccccc2)C1` (stereo not given), the efficacy in test [1] is 26% (inactive). In addition, the outcome in [2], in [3], in [4], in [5] and in test [6] was inactive.
On to `FC(F)(F)c1cccc(C2=CCN(CCc3ccc4ccccc4c3)CC2)c1`, for which, in [1], the efficacy is -24.5% (inactive). The outcome in test [2], in test [3], in test [4], in [5] and in test [6] was inactive.
Regarding `Cc1ncc(CNC(=O)N(CCCl)N=O)c(N)n1`, the efficacy in [1] was 16.2% (inactive). For the same compound, the outcome in [2], in [3], in test [4], in test [5] and in [6] was inactive.
With `CC(C)NCC(O)c1ccccc1Cl` (stereo not given), in test [1], the efficacy was 16.7% (inactive). In addition, the outcome in test [2], in test [3], in test [4], in test [5] and in test [6] was inactive.
For `c1ccc(C2CC2)c(OCC2=NCCN2)c1`, the efficacy in [1] was 46.8% (inactive). Moreover, the AC50 in test [2] and in test [5] was 39.8 µM (active) each time. In addition, the outcome in [3] and in [4] was inactive.
Regarding `Cc1nc(N)nc(N)c1-c1ccc(Cl)c(Cl)c1`, the efficacy in [1] was -23% (inactive). Further, the AC50 in test [2] is 12.6 µM (active); in [3], 28.2 µM (active); in test [5] it was 28.2 µM (active). Moreover, in test [4], the call was inactive.
`C[C@@H]1CC(=O)NN=C1c1ccc(NN=C(C#N)C#N)cc1`: in test [1], the efficacy was -24% (inactive) and 20% (inactive). The result in [2], in test [3], in test [4], in test [5] and in [6] was inactive.
In the case of `Cn1cc(C2=C(c3cn(C4CCN(Cc5ccccn5)CC4)c4ccccc34)C(=O)NC2=O)c2ccccc21`, the activity, percent of control in test [7] turned out to be 70%. In addition, in test [8], the parasite growth, % of DMSO control is 11.5%. This compound returned a parasite growth remaining, % of DMSO control (lower = more inhibition) in [9] of 19.9%. The compound also showed a parasite growth, % of control (lower = inhibition) in [10] of 21.1%. This compound also showed a growth, % of control in [11] of 6.8%. Further, in [1], the efficacy was 36.4% (inactive). Further, the call in test [2], in test [3], in [4] and in test [5] was inactive. In addition, the Potency in test [12] was 4.18 µM (active).
Turning to `CCCCC(CC)CN=C(N)NC(N)=NCCCCCCN=C(N)NC(N)=NCC(CC)CCCC` (stereo not given), in test [1], the efficacy was -201% (inactive). In [2], the AC50 is 11.2 µM (active). In addition, the outcome in test [3] and in [5] was inactive.
Take `COC(=O)Nc1nc2ccc(C(=O)C3CC3)cc2[nH]1`: the efficacy in [1] is 69.7% (inactive). Further, the AC50 in test [2] was 8.91 µM (active); in [3] it was 7.94 µM (active); in test [5], 7.94 µM (active).
As for `CN1C[C@H](CNC(=O)OCc2ccccc2)C[C@@H]2c3cccc4c3c(cn4C)C[C@H]21`, the efficacy in [1] was 74.4% (inactive). The AC50 in test [2] was 6.31 µM (active); in test [3], 3.98 µM (active); in [5] it was 3.98 µM (active).
Turning to `CCCCCCC[N+](CC)(CC)CCCCc1ccc(Cl)cc1`, the efficacy in [1] is 30.3% (inactive). Also, the AC50 in [2] and in test [5] was 39.8 µM (active) throughout. For the same compound, the outcome in test [3] was inactive.
Regarding `C[C@H]1O[C@@H](O[C@H]2[C@@H](O)C[C@H](O[C@H]3[C@@H](O)C[C@H](O[C@H]4CC[C@@]5(C)[C@H](CC[C@@H]6[C@@H]5CC[C@]5(C)[C@@H](C7=CC(=O)OC7)CC[C@]65O)C4)O[C@@H]3C)O[C@@H]2C)C[C@H](O)[C@@H]1O`, the efficacy in test [1] was -46.6% (inactive). Further, the AC50 in test [2] is 1.41 µM (active); in [3], 0.708 µM (active); in [5], 0.708 µM (active).
Regarding `Clc1ccc(COC(Cn2ccnc2)c2ccc(Cl)cc2Cl)cc1` (stereo not given), in [1], the efficacy is -214% (inactive). The results for the AC50 in test [2], in test [3] and in test [5] were 10 µM (active), 3.55 µM (active) and 3.55 µM (active), respectively.
`C[C@@H]1O[C@@H](O[C@H]2C[C@@H](O)[C@]3(CO)[C@H]4[C@H](O)C[C@]5(C)[C@@H](C6=CC(=O)OC6)CC[C@]5(O)[C@@H]4CC[C@]3(O)C2)[C@H](O)[C@H](O)[C@H]1O` registered a parasite growth, % of DMSO control in test [8] of 81.9%. In [9], the parasite growth remaining, % of DMSO control (lower = more inhibition) was 95.7%. Besides, the efficacy in [1] is -93.6% (inactive). In addition, the AC50 is 8.91 µM (active) in [2], 0.708 µM (active) in test [3] and 0.708 µM (active) in [5]. Besides, the compound was classed as inactive in [4].
In turn, `Cc1cccc(C)c1NC(=O)CN1CCCC1=O` registered a parasite growth, % of DMSO control in test [8] of 101%. The parasite growth remaining, % of DMSO control (lower = more inhibition) in test [9] stood at 99.6%. The efficacy in test [1] was -15.1% (inactive). Also, the compound was classed as inactive in test [2], in [3], in test [4] and in [5].
Regarding `CCCc1nc2c(C)cc(-c3nc4ccccc4n3C)cc2n1Cc1ccc(-c2ccccc2C(=O)O)cc1`, the efficacy in test [1] was 21.4% (inactive). Besides, the outcome in test [2], in [3], in [4], in test [5] and in test [6] was inactive. Besides, the Potency in test [12] is 26.4 µM (active). The Potency result in [13] is “inactive”.
With `c1ccc2c(c1)Nc1ccccc1S2`, in test [1], the efficacy was 4% (inactive). Moreover, the compound was called inactive in [2], in test [3] and in [5].
